# Assay results taken from PubChem BioAssay (NCI).
# “And” between values parts separate entries of the source, which are not always exact repeats. Equal values may be shown once. Compounds without any hit were thinned out: in the full panel of roughly 83,000, 20% have a hit.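 Single-concentration screen, 48 h exposure, 96-well plates. Endpoint: percent growth. Below 10 = active.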 A number with no mark means an inactive call. The source made the active and inactive calls.
# Tested on: HL-60(TB) leukemia
# Assay: NCI-60 one-dose screen, 48 h (100 = growth as untreated, 0 = no growth, -100 = all killed)
# Conditions: 10 µM unless noted
row,SMILES,growth
1,Cc1[nH]c2ccccc2c(=O)c1CC=C(Cl)Cl,57.5%
2,Cn1cc(C(=O)c2nc(-c3c[nH]c4ccccc34)no2)c2ccccc21,58.5%
3,COc1cc(-c2cc(-c3ccc(N(C)C)cc3)nc(N3CCC(O)CC3)c2C#N)cc(OC)c1OC,-23.6% (active)
4,CNC(C)[C@H]1CCC2C3CCC4C[C@@H](N(C)C(=O)c5ccccc5)CC[C@]4(C)C3CC[C@@]21C (some centres not stated),14.9%
5,COc1ccccc1C(C[N+](=O)[O-])c1c(-c2ccccc2)[nH]c2cc(C)ccc12 (configuration not stated),58.9%
6,Cc1cccc(Cc2cnc(NC(=O)c3ccc4nnsc4c3)s2)c1,94.1%
7,CC12CCC3c4ccccc4CCC3(CO1)C2 (configuration not stated),87.7%
8,CSc1oc(C)nc1[P+](c1ccccc1)(c1ccccc1)c1ccccc1,46.5%
9,Cc1cc(C(=O)NN)c(C#N)c(=O)[nH]1,111%
10,O=C(NNc1ccccc1)c1ccccc1,7.78% (active) and -1.5% (active)
11,COc1ccc2[nH]cc(/C=C3\C(=O)Nc4ccccc43)c2c1,-31.7% (active)
12,CCOC(=O)c1cc(CC)sc1NC(=O)CC(C)=O,51.4%
13,O=C(CN1CCN(c2cc3c(cc2F)c(=O)c(C(=O)N/N=C/c2ccccc2O)cn3C2CC2)CC1)N/N=C\c1ccccc1O,1.69% (active)
14,COc1ccc(Nc2nnc(-c3ccc(OC)c(OC)c3)o2)cc1,84.2%
15,CCOC(=O)C(=Cc1ccc(Br)cc1)C(=O)OCC,-41.8% (active)
16,NC(=S)c1c(N)n(C2OC(CO)C(O)C2O)c2ncnc(N)c12 (configuration not stated),-43.6% (active)
17,COc1ccccc1/C=C/C(=O)/C=C/c1ccccc1OC,15.1% and 18.7%
18,COc1cc(C2CC(C3C(=O)N(C)C(=O)N(C)C3=O)=NN2c2cc(Cl)cc(Cl)c2)cc(OC)c1OC (configuration not stated),98.6%
19,O=C(N/N=C/c1ccc(F)cc1)c1[nH]c2ccc(I)cc2c1-c1ccccc1,51.2%

row,SMILES,growth
1,CN1C2CCC1CN(c1cnc(C(=O)Nc3cc(F)cc4cccnc34)cn1)C2,5.69% (active)
2,COC(=O)c1cccc(NC(=O)c2ccc(-c3cccc(N)c3)o2)c1,99.9%
3,Cc1ccc(N2C(=O)c3cccc4c(N)c(S(=O)(=O)O)cc(c34)C2=O)cc1,88.8%
4,O=C(C(=O)N1CCOCC1)c1ccc(O[C@H]2O[C@H](CO)[C@@H](O)[C@H](O)[C@@H]2O)cc1,113%
5,Nc1cc(N)c(S(=O)(=O)O)cc1N=Nc1cc([N+](=O)[O-])ccc1O,92.5%
6,COc1ccc(C(=O)c2cc(OC)c3c(c2)OCO3)cc1O,13.4%
7,N=C(N)c1ccc(-c2ccc(-c3ccc(F)cc3)o2)o1,-44.2% (active)
8,COc1cc(OC)c(C(=O)/C=C/c2ccc(C(F)(F)F)cc2)c(OC)c1,45.1%
9,COc1ccc(-c2cnc(N)nc2-c2ccc(OC)cc2O)cc1,79%
10,CN1CCN(Cc2ccc(NC(=O)c3ccc(C#N)c(C#Cc4cnc(N)c5ncccc45)c3)cc2C(F)(F)F)CC1,60.8%
11,Cc1cc(C)nc(NS(=O)(=O)c2ccc(Nc3nc4nc(NCc5ccccc5)nc(-c5ccc(O)cc5)c4c(=O)[nH]3)cc2)n1,1.48% (active)
12,CC(C)(C)OC(=O)N1CCc2c(sc3ncnc(N/N=C/c4cccc(Br)c4)c23)C1,71.8%
13,CCC(C(=O)[C@@H](C)[C@@H](O)[C@H](C)[C@@H]1O[C@@H]([C@@H](CC)C(=O)ONC(=O)c2ccccc2)CC[C@@H]1C)[C@H]1O[C@]2(C=CC(=O)[C@]3(CC[C@@](C)([C@H]4CC[C@](O)(CC)[C@H](C)O4)O3)O2)[C@H](C)C[C@@H]1C (some centres not stated),-63.9% (active)
14,COc1cc2c(cc1OCCCCCn1c3ccccc3c3ccccc31)N=C[C@@H]1CCCN1C2=O,-46.7% (active)
15,O=C(Nc1ccc(Cl)c(Cl)c1)Nc1ccc(Cl)c([N+](=O)[O-])c1,-39.9% (active)
16,COc1ccc(/C=N/NC(=O)Cn2c(Cc3cccc4ccccc34)nc3ccccc32)cc1,93.2%
17,Cc1ccccc1N=C(c1ccccc1)C1C(=O)c2ccccc2C1=O,78.5%
18,CCOC(=O)Cn1c(O)c(N=Nc2ccc(S(N)(=O)=O)cc2)c2cc(Br)ccc21,96.2%
